Here are results for one sequence from PMC7862700, “An all-to-all approach to the identification of sequence-specific readers for epigenetic DNA modifications on cytosine”.

Holding throughout (assay): DAPPL (digital affinity profiling via proximity ligation, sequencing); 10 mM Tris-HCl pH 7.5, 50 mM NaCl, 1 mM DTT, 4% glycerol, room temperature, 30 min; GST-TFs on glutathione beads, 16-mer random dsDNA library, 0.1% formaldehyde crosslink after washing; high values mean tight binding
What all share (conditions): protein: recombinant; tags: N-terminal GST; dsDNA, one strand shown

Experiment [1] has as its target ETV5 (Homo sapiens, UniProt P41161 1-510). Summed up:
(§1)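 Beads coated with glutathione captured GST-fused human transcription factors that had been expressed in yeast, and the factors were then given DNA barcodes and pooled with a tag-only sample. The pools were incubated with 200 nmole of a random double-stranded 16-mer DNA library in Tris/NaCl/DTT/glycerol buffer for 30 min at room temperature, washed, crosslinked with 0.1% formaldehyde and proximity-ligated with BsaI/T4 ligase at 37 °C for 1 h. PCR amplification and Illumina NextSeq500 sequencing came last. Binding signal is each hexamer's read frequency for a factor divided by its frequency for the tag-only sample.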

Experiment [2] deals with T1, SPIC (Homo sapiens, UniProt Q8N5J4 1-248).
T1 sequence: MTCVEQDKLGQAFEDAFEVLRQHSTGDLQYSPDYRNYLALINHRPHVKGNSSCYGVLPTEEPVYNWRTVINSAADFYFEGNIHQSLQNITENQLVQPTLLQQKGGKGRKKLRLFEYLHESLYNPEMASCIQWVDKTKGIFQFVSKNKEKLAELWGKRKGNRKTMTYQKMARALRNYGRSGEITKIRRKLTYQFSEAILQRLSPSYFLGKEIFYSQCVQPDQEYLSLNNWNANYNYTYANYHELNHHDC
Put shortly:
as §1

Experiment [3] has as its target ELF4 (Homo sapiens, UniProt Q99607 1-663). Put shortly:
as §1

The target of experiment [4] is ETV1 (Homo sapiens, UniProt P50549 1-477). Summed up: as §1
Experiment [5] has as its target T2, ERF (Homo sapiens, UniProt P50548 1-548).
T2 sequence: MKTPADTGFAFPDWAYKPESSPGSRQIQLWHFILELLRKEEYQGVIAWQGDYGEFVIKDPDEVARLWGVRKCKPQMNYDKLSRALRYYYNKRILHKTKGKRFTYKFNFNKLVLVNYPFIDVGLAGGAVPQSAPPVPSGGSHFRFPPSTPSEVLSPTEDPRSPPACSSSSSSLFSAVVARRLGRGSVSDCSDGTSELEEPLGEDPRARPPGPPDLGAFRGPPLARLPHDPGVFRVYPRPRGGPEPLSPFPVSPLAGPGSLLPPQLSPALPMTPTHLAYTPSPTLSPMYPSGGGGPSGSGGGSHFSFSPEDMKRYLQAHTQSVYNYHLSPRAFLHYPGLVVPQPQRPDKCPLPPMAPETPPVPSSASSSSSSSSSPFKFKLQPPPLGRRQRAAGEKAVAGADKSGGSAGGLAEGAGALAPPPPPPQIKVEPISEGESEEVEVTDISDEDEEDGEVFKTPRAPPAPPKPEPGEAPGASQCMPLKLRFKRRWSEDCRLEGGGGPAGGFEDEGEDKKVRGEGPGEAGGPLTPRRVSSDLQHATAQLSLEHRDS
Summed up:
as §1

The target of experiment [6] is T3, ETV3L (Homo sapiens, UniProt Q6ZN32 1-361).
T3 sequence: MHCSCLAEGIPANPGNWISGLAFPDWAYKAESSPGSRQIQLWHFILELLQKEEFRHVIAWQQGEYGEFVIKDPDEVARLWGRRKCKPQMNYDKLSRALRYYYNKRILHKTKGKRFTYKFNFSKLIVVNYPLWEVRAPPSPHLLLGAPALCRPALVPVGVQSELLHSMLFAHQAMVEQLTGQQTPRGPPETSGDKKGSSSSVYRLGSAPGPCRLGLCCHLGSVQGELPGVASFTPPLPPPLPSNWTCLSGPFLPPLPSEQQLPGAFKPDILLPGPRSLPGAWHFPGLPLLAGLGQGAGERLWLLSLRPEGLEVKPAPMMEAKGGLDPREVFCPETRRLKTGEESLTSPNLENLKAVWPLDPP
Put shortly: as §1

In experiment [7] the target is T4, ETS2 (Homo sapiens, UniProt P15036 1-469).
T4 sequence: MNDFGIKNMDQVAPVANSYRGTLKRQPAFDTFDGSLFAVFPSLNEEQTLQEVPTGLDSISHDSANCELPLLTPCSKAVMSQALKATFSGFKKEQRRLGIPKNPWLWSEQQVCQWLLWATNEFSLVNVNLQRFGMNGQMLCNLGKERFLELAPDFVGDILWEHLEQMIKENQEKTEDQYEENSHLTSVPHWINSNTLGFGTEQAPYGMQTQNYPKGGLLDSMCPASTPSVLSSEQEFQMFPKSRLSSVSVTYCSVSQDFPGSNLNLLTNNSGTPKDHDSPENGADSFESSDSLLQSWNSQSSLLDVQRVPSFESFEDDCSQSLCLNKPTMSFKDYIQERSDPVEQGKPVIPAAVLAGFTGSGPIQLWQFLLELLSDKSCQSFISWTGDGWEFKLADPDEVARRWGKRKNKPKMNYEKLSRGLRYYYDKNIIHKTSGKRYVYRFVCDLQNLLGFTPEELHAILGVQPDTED
Summed up: as §1

Experiment [8] deals with T5, ELF5 (Homo sapiens, UniProt Q9UKW6-2 1-255).
T5 sequence: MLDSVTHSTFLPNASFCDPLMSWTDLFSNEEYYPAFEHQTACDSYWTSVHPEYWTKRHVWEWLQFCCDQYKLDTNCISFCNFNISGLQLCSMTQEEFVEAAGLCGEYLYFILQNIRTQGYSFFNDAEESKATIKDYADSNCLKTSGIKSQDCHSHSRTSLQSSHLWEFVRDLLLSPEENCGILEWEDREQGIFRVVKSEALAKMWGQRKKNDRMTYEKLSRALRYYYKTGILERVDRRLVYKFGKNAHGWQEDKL
Summed up:
as §1

The target in experiment [9] is T6, ETV3 (Homo sapiens, UniProt P41162-2 1-143).
T6 sequence: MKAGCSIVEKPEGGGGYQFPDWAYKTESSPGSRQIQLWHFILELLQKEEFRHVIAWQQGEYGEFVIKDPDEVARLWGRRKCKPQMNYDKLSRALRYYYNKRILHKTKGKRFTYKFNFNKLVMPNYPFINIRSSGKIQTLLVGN
Put shortly: as §1

The target in experiment [10] is ETV6 (Homo sapiens, UniProt P41212 1-452). Summed up: as §1
ETV6, sequence (P41212 whole entry): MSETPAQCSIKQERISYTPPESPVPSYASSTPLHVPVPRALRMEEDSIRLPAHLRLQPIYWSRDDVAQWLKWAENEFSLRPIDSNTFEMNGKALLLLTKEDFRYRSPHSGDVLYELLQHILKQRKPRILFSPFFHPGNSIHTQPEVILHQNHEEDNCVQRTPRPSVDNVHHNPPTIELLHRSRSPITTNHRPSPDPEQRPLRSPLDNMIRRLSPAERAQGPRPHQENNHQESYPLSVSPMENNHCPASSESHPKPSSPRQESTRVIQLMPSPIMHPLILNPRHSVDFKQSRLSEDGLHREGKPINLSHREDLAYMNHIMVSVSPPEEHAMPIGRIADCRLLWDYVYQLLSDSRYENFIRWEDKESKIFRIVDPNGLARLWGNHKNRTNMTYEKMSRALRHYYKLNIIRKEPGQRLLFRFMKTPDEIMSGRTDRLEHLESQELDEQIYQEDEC

ELF4, sequence (Q99607 whole entry): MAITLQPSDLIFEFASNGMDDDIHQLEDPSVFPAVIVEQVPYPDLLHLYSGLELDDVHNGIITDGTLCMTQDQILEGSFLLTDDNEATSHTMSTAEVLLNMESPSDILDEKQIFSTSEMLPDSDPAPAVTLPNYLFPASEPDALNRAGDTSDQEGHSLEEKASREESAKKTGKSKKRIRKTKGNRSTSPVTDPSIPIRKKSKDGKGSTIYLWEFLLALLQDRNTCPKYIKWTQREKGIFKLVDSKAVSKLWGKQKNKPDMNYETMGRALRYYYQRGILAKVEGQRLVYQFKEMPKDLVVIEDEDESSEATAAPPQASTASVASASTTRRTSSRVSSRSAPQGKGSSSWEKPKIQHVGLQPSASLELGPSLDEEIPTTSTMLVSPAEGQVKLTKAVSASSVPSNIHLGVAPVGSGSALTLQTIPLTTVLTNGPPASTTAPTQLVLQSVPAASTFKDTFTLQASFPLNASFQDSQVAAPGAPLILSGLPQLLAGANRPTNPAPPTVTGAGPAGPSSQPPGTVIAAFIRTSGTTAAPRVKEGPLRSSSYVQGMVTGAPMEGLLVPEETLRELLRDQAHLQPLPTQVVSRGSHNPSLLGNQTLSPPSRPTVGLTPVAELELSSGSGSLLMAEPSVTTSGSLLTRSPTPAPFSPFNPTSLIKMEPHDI
ETV5, sequence (P41161 whole entry, the tested form may be a part): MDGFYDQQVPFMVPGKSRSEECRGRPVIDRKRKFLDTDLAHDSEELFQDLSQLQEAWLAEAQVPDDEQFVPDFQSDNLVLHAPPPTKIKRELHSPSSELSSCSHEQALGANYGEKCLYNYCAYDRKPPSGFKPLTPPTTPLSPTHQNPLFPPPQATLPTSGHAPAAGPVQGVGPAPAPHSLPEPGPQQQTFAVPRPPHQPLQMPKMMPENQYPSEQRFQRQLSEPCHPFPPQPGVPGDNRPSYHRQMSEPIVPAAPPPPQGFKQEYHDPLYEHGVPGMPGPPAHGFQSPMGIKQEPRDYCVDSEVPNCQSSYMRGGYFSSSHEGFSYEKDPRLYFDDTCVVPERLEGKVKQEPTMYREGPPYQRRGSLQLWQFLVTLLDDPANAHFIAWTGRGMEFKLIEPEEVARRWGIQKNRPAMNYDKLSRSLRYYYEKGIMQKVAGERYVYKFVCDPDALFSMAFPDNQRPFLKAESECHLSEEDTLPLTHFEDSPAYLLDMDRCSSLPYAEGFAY
ETV1, sequence (P50549 whole entry): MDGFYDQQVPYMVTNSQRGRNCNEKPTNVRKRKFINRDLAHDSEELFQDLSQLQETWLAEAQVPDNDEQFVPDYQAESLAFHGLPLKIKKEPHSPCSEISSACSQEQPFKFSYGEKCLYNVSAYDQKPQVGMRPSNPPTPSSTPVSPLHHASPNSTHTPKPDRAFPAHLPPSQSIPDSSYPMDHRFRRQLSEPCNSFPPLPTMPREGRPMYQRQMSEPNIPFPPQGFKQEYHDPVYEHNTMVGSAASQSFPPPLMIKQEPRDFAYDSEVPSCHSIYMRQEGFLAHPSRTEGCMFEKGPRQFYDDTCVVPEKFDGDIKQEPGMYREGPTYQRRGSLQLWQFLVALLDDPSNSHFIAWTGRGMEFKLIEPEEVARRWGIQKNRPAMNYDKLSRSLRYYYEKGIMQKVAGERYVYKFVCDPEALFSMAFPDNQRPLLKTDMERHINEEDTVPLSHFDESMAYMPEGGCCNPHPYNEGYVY

For GGAAGA, the binding signal is 1.22 fold enrichment (6-mer frequency, TF over GST control) in experiment [1]; 1.08 fold enrichment (6-mer frequency, TF over GST control) in experiment [2]; 1.06 fold enrichment (6-mer frequency, TF over GST control) in [3]; 1.2 fold enrichment (6-mer frequency, TF over GST control) in experiment [4]; 1.03 fold enrichment (6-mer frequency, TF over GST control) in experiment [5]; 1.14 fold enrichment (6-mer frequency, TF over GST control) in [6]. Further, the binding signal in experiment [7] was 1.18 fold enrichment (6-mer frequency, TF over GST control); in experiment [8] it was 1.58 fold enrichment (6-mer frequency, TF over GST control); in experiment [9] it was 1.24 fold enrichment (6-mer frequency, TF over GST control); in experiment [10], 1.26 fold enrichment (6-mer frequency, TF over GST control).
